# Hits are enriched below; roughly 2.6% of the tested compounds scored in any of these assays.
# TRPV1 PAM: human TRPV1 potentiation | AID 540277 | actives 0.02% (n = 320,000) | TRPV1-expressing cells, Fluo-8 calcium influx, capsaicin EC20 potentiation | potentiation, % at 8.33 µM; in the data active = potentiation above about 80%; inconclusive = between about 30% and that limit
#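 Cells expressing TRPV1 were dye-loaded with Fluo-8 and read kinetically: 10 s baseline, 3 min after compound (agonist portion), then 2 min after EC20 capsaicin (allosteric enhancer portion). Calcium-bound dye fluorescence at 480/520 nm.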
# p53 reactivation: mutant p53 re-activation in reporter cells; H1299 p53-A138V BP100-luciferase reporter, luminescence, 24 h; Potency, µM (series often up to 92.2 µM), usual class: activators; actives 0.063% (n = 320,000); active = well fitted activation curve with a large enough effect; inconclusive = small, poorly fitted or top-dose-only effect; inactive = no such curve, though single readings can be large or run the other way; note: nearly all actives have a fitted effect of over 45% in size
#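 p53-null H1299 cells stably carrying temperature-sensitive p53-A138V and a BP100-luciferase reporter were pinned with compounds (4-point, 1:5 series) and held 24 hrs at 37 deg C. Luminescence was read 10 min after detection reagent.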
# hERG WT inh: KCNH2 (human, wildtype) channel inhibition; U2OS, BacMam KCNH2, thallium flux FluxOr; stronger effect = lower value; activity change, % at 1.84 µM; actives 0.37% (n = 340,000);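 active = maximum activity change below -70%; inconclusive = maximum activity change between -70% and -50%; inactive = maximum activity change above -50%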
# Target sequence (Q12809 whole entry, looked up): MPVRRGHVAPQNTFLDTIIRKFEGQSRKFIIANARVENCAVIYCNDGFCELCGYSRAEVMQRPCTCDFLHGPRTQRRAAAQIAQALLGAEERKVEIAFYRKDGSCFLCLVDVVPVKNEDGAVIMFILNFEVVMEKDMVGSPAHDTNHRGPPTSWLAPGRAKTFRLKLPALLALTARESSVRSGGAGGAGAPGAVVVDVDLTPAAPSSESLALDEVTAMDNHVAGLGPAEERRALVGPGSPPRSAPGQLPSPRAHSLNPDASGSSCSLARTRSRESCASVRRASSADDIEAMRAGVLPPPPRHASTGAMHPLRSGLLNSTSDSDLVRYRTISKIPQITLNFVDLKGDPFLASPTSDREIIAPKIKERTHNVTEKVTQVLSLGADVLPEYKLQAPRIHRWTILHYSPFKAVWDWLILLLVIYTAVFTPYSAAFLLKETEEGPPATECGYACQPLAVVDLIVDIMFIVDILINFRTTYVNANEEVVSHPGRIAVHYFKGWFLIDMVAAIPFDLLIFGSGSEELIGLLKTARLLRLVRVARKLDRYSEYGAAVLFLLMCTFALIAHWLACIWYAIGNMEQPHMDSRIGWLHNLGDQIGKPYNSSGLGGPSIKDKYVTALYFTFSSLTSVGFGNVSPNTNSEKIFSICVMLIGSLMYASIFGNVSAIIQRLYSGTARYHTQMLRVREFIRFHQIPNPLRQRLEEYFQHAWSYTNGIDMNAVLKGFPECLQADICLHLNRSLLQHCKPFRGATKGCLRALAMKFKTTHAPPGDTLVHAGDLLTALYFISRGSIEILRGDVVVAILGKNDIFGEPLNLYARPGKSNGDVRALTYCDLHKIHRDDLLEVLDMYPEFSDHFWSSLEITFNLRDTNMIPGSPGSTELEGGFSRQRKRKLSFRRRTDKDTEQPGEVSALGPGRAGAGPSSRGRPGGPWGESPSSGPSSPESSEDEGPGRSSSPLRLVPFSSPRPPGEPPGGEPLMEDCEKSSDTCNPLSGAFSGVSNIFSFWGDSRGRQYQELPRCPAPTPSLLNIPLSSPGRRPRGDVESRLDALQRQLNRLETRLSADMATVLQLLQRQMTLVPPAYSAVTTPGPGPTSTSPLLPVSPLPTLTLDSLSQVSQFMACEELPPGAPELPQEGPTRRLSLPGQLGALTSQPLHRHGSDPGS
#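 U2OS cells were transduced with wild-type KCNH2 virus (2.03 x 10^8 / mL) for 4 h at room temperature, then cultured overnight at 37 C. Thallium flux was read with FluxOr dye. Rate constants were normalized to DMSO controls.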
# TRPV1 agonist: human TRPV1 agonism; TRPV1-expressing cells, Fluo-8 calcium influx, agonist mode; activation, % at 8.33 µM; actives 0.19% (n = 320,000); Q8NER1; in the data active = activation above about 80%; inconclusive = between about 30% and that limit
#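 Cells expressing TRPV1 were dye-loaded with Fluo-8 and read kinetically: 10 s baseline, 3 min after compound (agonist portion), then 2 min after EC20 capsaicin (allosteric enhancer portion). Calcium-bound dye fluorescence at 480/520 nm.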
# KCNH2 3.1 inh: KCNH2 3.1 (human) potassium channel inhibition; U2OS KCNH2 3.1, thallium flux FluxOr; stronger effect = lower value; activity change, % (tested at about 1.8 µM); actives 0.95% (n = 340,000); AID 720553;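 active = maximum activity change below -70%; inconclusive = maximum activity change from -70% to -50%; inactive = maximum activity change above -50%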;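 note: thallium influx rate constant from kinetic fluorescence after stimulation buffer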
#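 FluxOr-based Tl+ influx in U2OS cells transduced with KCNH2 3.1 virus; rate constants normalized to DMSO controls.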
# ClpP mod: qHTS Assay for Activators of ClpP. Potency, µM (titrated, usually from 57.5 µM). ATP-dependent Clp protease proteolytic subunit (Bacillus subtilis (strain 168)), P80244. purified B. subtilis ClpP, FRET peptide cleavage, 20 min. actives 1.9% (n = 340,000); active = well fitted falling curve with a large enough effect; inconclusive = small, poorly fitted or top-dose-only effect; inactive = no such curve, though single readings can be large or run the other way; note: the source files actives as falling curves though it sought activators and does not explain the sign; nearly all actives have a fitted effect of over 65% in size
#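 ClpP 10 microg/mL final, pH 8 Tris/KCl buffer with BSA, glycerol, Tween-20; compound pinned in; FRET-FV substrate; RT 20 min; Ex320/Em430; ΔFRET vs ADEP 5.8 microM, DMSO, no enzyme.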
# A number is an active result; n = inactive; u = inconclusive; x = not tested or not shown.
SMILES,TRPV1 PAM,p53 reactivation,hERG WT inh,TRPV1 agonist,KCNH2 3.1 inh,ClpP mod
COc1cc2c(c(O)c1OC)C(=O)C(OC)CCC2 (stereo not drawn),n,n,n,n,n,28µM
O=S1(=O)N[C@@H](Cc2ccccc2)COc2cccc(N3CCSCC3)c21,x,x,x,x,x,n
COc1cc2cc(CN(CCc3cccc(C)c3)C(=S)NCCCN(C)C)c(=O)[nH]c2cc1OC,n,n,n,n,n,28.2µM
Cc1cccc(OC(=O)c2cc(-c3ccc4c(c3)OCCO4)on2)c1,x,x,x,x,x,25.1µM
CC(=O)c1ccc(NC(=O)Cn2c(=O)c3cccn3c3ccccc32)cc1,x,x,x,x,x,n
CN(C)c1ccc(/C=C2\C=Cc3ccccc32)cc1N,x,x,x,x,x,n
N#Cc1ccc(OCC(=O)N2CCN(c3ccc(C(F)(F)F)cn3)CC2)cc1,n,n,n,n,-92,u
CC(OC(=O)c1ccccc1NCc1ccco1)C(=O)Nc1ncc(Cl)cc1Cl (stereo not drawn),n,n,n,n,n,32µM
O=C(COC(=O)C1COc2ccccc2O1)NC(=O)NC1CCCC1 (stereo not drawn),n,n,-198,n,-143,n
CC1(C)NC(=O)N(CC(O)CN2C(=O)NC(C)(C)C2=O)C1=O,n,n,n,n,n,n
CCOC(=O)c1c(NC(=O)C2C3CCC(O3)C2C(=O)O)sc2c1CCC(CC)C2 (stereo not drawn),n,n,n,n,n,x
CCN(CC)CCCNC(=O)c1cn(C)c(=O)c2c1c1ccccc1n2C,n,n,n,n,n,n
CN(CC(=O)NC(c1ccccc1)c1ccccc1)Cc1nc2ccccc2c(=O)[nH]1,n,n,-81.1,n,u,n
COc1ccc(Cn2c(=O)c3c(nc(NCCO)n3C)n(C)c2=O)cc1,n,n,n,n,n,3.5µM
Cc1cc(C)c(NC(=O)Cc2csc(C)n2)c(Cl)c1,x,x,x,x,x,n
CCc1ccc2[nH]c(=O)c(CN(CCCN3CCOCC3)C(=O)Nc3ccccc3)cc2c1,n,n,n,n,n,n
CCN(C)C1CN(Cc2cn(CCCC(=O)OC)nn2)S(=O)(=O)C1 (stereo not drawn),x,x,x,x,x,n
COc1cc2c(cc1OC)CN(C(=O)CSc1ccccc1C)CC2,x,n,n,x,n,22µM
CCCCCC(=O)NC(NC(=S)N1CCOCC1)C(Cl)(Cl)Cl (stereo not drawn),n,n,n,83.1,n,n
Cc1cccc2c1-c1sc(C(=O)NCCCN3CCN(c4ccccc4F)CC3)cc1CO2,x,x,x,x,x,n
Cc1cn2c(=O)c(S(=O)(=O)NCCc3ccccc3)c(C)nc2s1,x,x,x,x,x,28µM
Cc1ccccc1Nc1c(-c2ccc(Br)o2)nc2ccc(Cl)cn12,x,x,x,x,x,28µM
CCOC(=O)C1CCN(Cc2c(O)ccc3ccccc23)CC1,n,n,n,n,n,28µM
O=C(c1ccc(-n2cncn2)c([N+](=O)[O-])c1)N1CCN(S(=O)(=O)c2ccccc2F)CC1,n,n,n,n,n,14µM
COc1ccc(CN2CCC(n3nccc3NC(=O)c3cccc(F)c3)CC2)cc1O,n,n,-109,n,-110,n
SMILES,TRPV1 PAM,p53 reactivation,hERG WT inh,TRPV1 agonist,KCNH2 3.1 inh,ClpP mod
O=C(O)c1cc(N2C(=O)C3CC=CCC3C2=O)ccc1NCc1cccnc1 (stereo not drawn),n,n,n,n,n,32µM
C=CCOC(=O)C1=C(C)NC(SCC(=O)Nc2nccs2)=C(C#N)C1c1ccc(Cl)cc1 (stereo not drawn),n,n,n,n,n,n
CN1C(=O)c2ccccc2N(C)C1c1cccs1 (stereo not drawn),n,n,n,n,n,20µM
COCCNC(=O)C1(C)CCCN(Cc2ccc(Oc3ccccc3)cc2)C1 (stereo not drawn),x,x,x,x,x,n
CCNS(=O)(=O)c1ccc(CCC(=O)NCCC2=CCCCC2)cc1,n,n,-243,n,n,n
CC(=O)Nc1ccc(S(=O)(=O)N(C)CC(=O)OCC(=O)NNC(=O)c2ccccc2F)cc1,n,n,n,n,n,11µM
CCOc1cc(S(=O)(=O)N2CC=C(c3ccc(F)cc3)CC2)c(OCC)cc1-n1cnnn1,n,n,-102,n,-82,u
CCOC(=O)C1=CCN(S(=O)(=O)c2ccc(C)cc2)C1c1cccc(Cl)c1 (stereo not drawn),x,x,x,x,x,n
CC(C)c1ccc(OC(=O)c2cc(-c3ccc4c(c3)OCCO4)on2)cc1,x,x,x,x,x,n
COC(=O)N1CCCCC1c1cc(C(=O)Nc2cccc3c2CCCC3)no1 (stereo not drawn),x,x,x,x,x,n
CCn1c(SCC(=O)Nc2ccc(OC)c(OC)c2)nnc1-c1cccs1,n,n,n,n,n,n
CCOC(=O)N1CCN(C(=O)c2cc3c(s2)-c2c(C)cccc2OC3)CC1,n,n,n,u,n,n
Cc1nn(C)c2c1c(C(F)(F)F)cc(=O)n2CC(=O)N1CCCCC1C (stereo not drawn),x,x,x,x,x,n
CN1CCC(Oc2ccccc2Sc2ccccc2)CC1,n,n,-70.9,n,n,n
Cc1ccc(CNC(=O)COC(=O)Cn2nc(C)c([N+](=O)[O-])c2C)cc1,n,n,n,n,x,x
CCOC(=O)c1cnc(SCc2ccccc2)nc1N,n,u,n,n,n,n
CC(=O)c1cccc(NC(=O)c2nc(-c3ccccc3)n(-c3ccccc3C)n2)c1,x,x,x,x,x,n
COc1ccc(C2CC(c3ccc4ccccc4c3)=NN2C(=O)CSc2ncccn2)cc1 (stereo not drawn),n,u,n,n,n,22µM
COc1ccc(NC(=S)N/N=C2\CC(C)(C)Oc3ccc(O)cc32)cc1,n,n,n,n,n,n
COc1ccc(-c2ccc(=O)n(CC(=O)Nc3ccc(N(C)C)cc3)n2)cc1,x,x,x,x,x,n
COc1ccc(C#Cc2cccc(-c3nc(C(=O)N4CCN(C)CC4)cc4c3[C@H](CCO)N(S(=O)C(C)(C)C)C4)c2)cc1OC (stereo partly drawn),x,x,x,x,x,n
Cc1cc(C)nc(N/C=C(\C#N)C(=O)c2cccc(CSc3ccccc3)c2)n1,x,x,x,x,x,n
CC(Nc1cc(C)cc(C)c1)=[N+](C)CCNS(=O)(=O)c1ccc(Cl)cc1,n,n,n,n,-95,n
CCOc1ccc(N(C)C(=O)c2oc(=O)c3ccccc3c2-c2ccccc2)cc1,x,x,x,x,x,n
O=C(O)c1cnn(-c2nc(-c3ccc(Cl)cc3)cs2)c1C(F)(F)F,n,u,n,n,n,x
O=C(CCCCn1c(=S)[nH]c2ccsc2c1=O)NCc1ccco1,n,n,n,n,-71,n
COc1ccc(OC)c(-n2c(N)c(C(=O)NCC3CCCO3)c3nc4ccccc4nc32)c1 (stereo not drawn),n,n,n,n,n,18µM
Cc1ccc(N2CCN(/N=C/c3c(C)nn(-c4ccccc4)c3Cl)CC2)cc1,n,n,x,n,-90,n

# Compound activity (PubChem BioAssay)
